According to PubChem BioAssay (NCATS):
Values joined by “and” are separate entries in the source; they are usually repeats but may differ in a detail not shown here. Identical values can stand only once. Records with an inconclusive call do not appear. Active and inactive are the calls of the source. Calls follow the shape of the dose curve; as a rule, active = well fitted inhibition curve with a large enough effect; inconclusive = small, poorly fitted or top-dose-only effect; inactive = flat fitted curve, though single readings scatter. Where a SMILES comes first, the peptide text is derived from it. [ ]: non-standard residue; d: D form. pGlu = O=C1CC[C@@H](C(=O)O)N1; Thz = O=C(O)[C@@H]1CSCN1

Assays:
P93_24 = assay: qHTS profiling for inhibitors of Plasmodium falciparum proliferation (AID 504749); also: potency is read from the fitted curve at half-maximal effect; details: P. falciparum in erythrocytes, SYBR Green DNA, 72 h; series mostly up to 28.7 µM
How it was run: (§1)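 Infected RBCs, 0.3% parasitemia/2.5% Hct final; cpd 72 h, 37 C, 5% CO2; lysis buffer with saponin/triton/SYBR Green I, o/n RT dark; FI 485/535; norm. to artemisinin (0.29 uM) and DMSO.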

P94_40 = assay: as above; details: P. falciparum in erythrocytes, SYBR Green DNA, 72 h; series mostly up to 28.7 µM
How it was run: as §1

PAD = assay: as above; details: P. falciparum in erythrocytes, SYBR Green DNA, 72 h; series mostly up to 28.7 µM
How it was run: as §1

PC15 = assay: as above; details: P. falciparum in erythrocytes, SYBR Green DNA, 72 h; series mostly up to 28.7 µM
How it was run: as §1

PC26 = assay: as above; details: P. falciparum in erythrocytes, SYBR Green DNA, 72 h; series mostly up to 28.7 µM
How it was run: as §1

PC49 = assay: as above; details: P. falciparum in erythrocytes, SYBR Green DNA, 72 h; series mostly up to 28.7 µM
How it was run: as §1

SC27B = assay: as above; details: P. falciparum in erythrocytes, SYBR Green DNA, 72 h; series mostly up to 28.7 µM
How it was run: as §1

TAB109 = assay: as above; details: P. falciparum in erythrocytes, SYBR Green DNA, 72 h; series mostly up to 28.7 µM
How it was run: as §1

TAB113 = assay: as above; details: P. falciparum in erythrocytes, SYBR Green DNA, 72 h; series mostly up to 28.7 µM
How it was run: as §1

TAB165 = assay: as above; details: P. falciparum in erythrocytes, SYBR Green DNA, 72 h; series mostly up to 28.7 µM
How it was run: as §1

W2 = assay: as above; details: P. falciparum in erythrocytes, SYBR Green DNA, 72 h; series mostly up to 28.7 µM
How it was run: as §1

CRL-7250 = normal cell line; assay: Cytotoxic Profiling of Annotated Libraries Using Quantitative High-Throughput Screening (AID 1296008); details: Five cell lines viability, CellTiter-Glo ATP luminescence, 48-72 h; max response: stronger effect = lower value; as to max response: % is scaled to controls: 0 for no effect and ±100 for the full control effect
How it was run: (§2)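 Cytotoxicity was measured as CellTiter-Glo ATP luminescence, read after 10 min at room temperature. Compound treatment of the cells lasted 48 or 72 hr at 37 degrees Celsius in a qHTS format.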

HEK293 = assay: as above; details: Five cell lines viability, CellTiter-Glo ATP luminescence, 48-72 h; max response: stronger effect = lower value
How it was run: as §2

HaCat [1] = assay: as above; details: Five cell lines viability, CellTiter-Glo ATP luminescence, 48-72 h; max response: stronger effect = lower value
How it was run: as §2

KB-3-1 = assay: as above; details: Five cell lines viability, CellTiter-Glo ATP luminescence, 48-72 h; max response: stronger effect = lower value
How it was run: as §2

NIH3T3 = assay: as above; details: Five cell lines viability, CellTiter-Glo ATP luminescence, 48-72 h; max response: stronger effect = lower value
How it was run: as §2

HEK293T = assay: qHTS assay to identify novel small-molecules to repurpose for Merkel cell carcinoma treatment (AID 1296009); details: MCC and control cell lines, CellTiter-Glo viability, 72 h; at 44.8 µM (top of the series) unless noted
How it was run: (§3)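 72 hr, 37 degree celsius; NPC 8-pt / MIPE 11-pt dose response; compound pinned in DMSO; CellTiter-Glo, 10 min RT, luminescence; normalized to no-cell and DMSO controls.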

HACAT [2] = assay: as above; details: MCC and control cell lines, CellTiter-Glo viability, 72 h; at 44.8 µM (top of the series) unless noted
How it was run: as §3

MCC-13 = assay: as above; details: MCC and control cell lines, CellTiter-Glo viability, 72 h; series mostly up to 46 µM
How it was run: as §3

MCC-26 = assay: as above; details: MCC and control cell lines, CellTiter-Glo viability, 72 h; series mostly up to 46 µM
How it was run: as §3
Also: nearly all actives have a fitted effect of over 60% in size.

CC1(C)[C@@H](O)CC[C@]2(C)[C@H]3C(=O)C=C4[C@@H]5C[C@@](C)(C(=O)O)CC[C@]5(C)CC[C@@]4(C)[C@]3(C)CC[C@@H]12
inactive: Potency (P93_24) | Potency (P94_40) | Potency (PAD) | Potency (PC15) | Potency (PC26) | Potency (PC49) | Potency (SC27B) | Potency (TAB109) | Potency (TAB113) | Potency (TAB165) | Potency (W2) | max response (CRL-7250) 1.85% | outcome (HEK293) | max response (HaCat [1]) -15.3% | max response (KB-3-1) 9.23% and -7.89% | outcome (KB-3-1) | max response (NIH3T3) -0.299% | outcome (HEK293T)

COc1cc(/C=C/C(=O)N2CCN(CC(=O)N3CCCC3)CC2)cc(OC)c1OC
inactive: Potency (P94_40) | Potency (PC15) | Potency (PC49) | Potency (SC27B) | Potency (TAB109) | Potency (TAB113) | Potency (TAB165) | Potency (W2) | max response (CRL-7250) -2.29% | max response (HEK293) 1.99% | outcome (HaCat [1]) | max response (KB-3-1) 5.58% | outcome (KB-3-1) | outcome (NIH3T3) | outcome (HACAT [2])

CN(C)CCn1nnnc1SCC1=C(C(=O)O)N2C(=O)[C@@H](NC(=O)Cc3csc(N)n3)[C@H]2SC1
inactive: max response (CRL-7250) -7.23% | max response (HEK293) -4.49% | outcome (HaCat [1]) | max response (KB-3-1) -1.99% | outcome (NIH3T3) | outcome (HACAT [2]) | Potency (MCC-13) | Potency (MCC-26)

CCNC(=O)[C@H]1O[C@@H](n2cnc3c(N)nc(NCCc4ccc(CCC(=O)O)cc4)nc32)[C@H](O)[C@@H]1O
inactive: max response (CRL-7250) 3.23% | outcome (HEK293) | max response (HaCat [1]) 2.46% | max response (KB-3-1) 2.49% | max response (NIH3T3) -6.33% | outcome (HEK293T)

CC1(C)S[C@@H]2[C@H](NC(=O)[C@H](NC(=O)N3CCN(S(C)(=O)=O)C3=O)c3ccccc3)C(=O)N2[C@H]1C(=O)O
inactive: Potency (P93_24) | Potency (P94_40) | Potency (PAD) | Potency (PC15) | Potency (PC26) | Potency (PC49) | Potency (SC27B) | Potency (TAB109) | Potency (TAB113) | Potency (TAB165) | Potency (W2) | max response (CRL-7250) 4.22% | max response (HEK293) -0.837% | outcome (HaCat [1]) | max response (KB-3-1) 1.37% | outcome (KB-3-1) | outcome (NIH3T3) | outcome (HACAT [2])

CO[C@@]1(NC(=O)Cc2cccs2)C(=O)N2C(C(=O)O)=C(COC(N)=O)CS[C@@H]21
inactive: outcome (CRL-7250) | outcome (HEK293) | outcome (HaCat [1]) | max response (KB-3-1) -24.9% and -6.96% | outcome (NIH3T3) | outcome (HACAT [2]) | outcome (HEK293T) | Potency (MCC-13)

O=C(CS)Nc1ccccc1
inactive: max response (CRL-7250) -21.9% | max response (HEK293) -28.6% | outcome (HaCat [1]) | max response (KB-3-1) -19% | max response (NIH3T3) 0.87% | outcome (HACAT [2]) | Potency (MCC-13)

C[C@H](O)[C@H](O)[C@H]1CNc2nc(N)[nH]c(=O)c2N1
inactive: outcome (CRL-7250) | outcome (HEK293) | max response (HaCat [1]) 1.87% | max response (KB-3-1) 14% | outcome (KB-3-1) | outcome (NIH3T3) | outcome (HEK293T)

CN1[C@@H]2CC[C@H]1CC(OC(c1ccccc1)c1ccccc1)C2 (stereo partly specified)
active: Potency (P94_40) 10 µM | Potency (PAD) 11.2 µM | Potency (PC15) 10 µM | Potency (PC49) 3.55 µM and 1.41 µM | Potency (TAB165) 11.2 µM | Potency (W2) 1.9 µM
inactive: Potency (SC27B) | max response (CRL-7250) 0.151% | max response (HEK293) -16.7% | outcome (HaCat [1]) | max response (KB-3-1) -4.67% and 6.16% and -6.04% | outcome (KB-3-1) | max response (NIH3T3) -0.104% | outcome (HACAT [2])

C#CC1(O)CC[C@H]2[C@@H]3CCC4=CCCC[C@@H]4[C@H]3CC[C@@]21C (stereo partly specified)
inactive: max response (CRL-7250) -8.11% | outcome (HEK293) | outcome (HaCat [1]) | max response (KB-3-1) -2.21% | max response (NIH3T3) -0.384% | outcome (HACAT [2]) | outcome (HEK293T) | Potency (MCC-26)

c1ccc2sc(SN3CCOCC3)nc2c1
inactive: Potency (P94_40) | Potency (PC15) | Potency (PC26) | Potency (PC49) | Potency (SC27B) | Potency (TAB113) | outcome (CRL-7250) | outcome (HEK293) | outcome (HaCat [1]) | max response (KB-3-1) 0.575% | max response (NIH3T3) 0.685% | outcome (HACAT [2]) | outcome (HEK293T) | Potency (MCC-13)

O=[N+]([O-])c1ccc(CNc2nc(NCc3cccc(C(F)(F)F)c3)nc3nc[nH]c23)cc1
inactive: max response (CRL-7250) -5.54% | max response (HEK293) -22% | max response (HaCat [1]) 0.807% | outcome (KB-3-1) | outcome (NIH3T3)

CCNc1nc2c(ncn2[C@H]2C[C@H](O)[C@@H](CO)O2)c(=O)[nH]1
inactive: max response (CRL-7250) 0.139% | outcome (HEK293) | max response (HaCat [1]) -28.7% | outcome (KB-3-1) | outcome (NIH3T3) | outcome (HEK293T)

CC1(C)[C@@H](O[C@H]2O[C@H](C(=O)O)[C@@H](O)[C@H](O)[C@H]2O[C@@H]2O[C@H](C(=O)O)[C@@H](O)[C@H](O)[C@H]2O)CC[C@]2(C)[C@H]3C(=O)C=C4[C@@H]5C[C@@](C)(C(=O)O)CC[C@]5(C)CC[C@@]4(C)[C@]3(C)CC[C@@H]12
inactive: max response (CRL-7250) -24.4% | max response (HEK293) -5.35% | max response (HaCat [1]) -32.3% | max response (KB-3-1) 5.21% | outcome (KB-3-1)

O=C(O)CC1CC(c2ccccc2)=NO1 (stereo unspecified)
inactive: max response (CRL-7250) -3.03% | max response (HEK293) 0.396% | max response (HaCat [1]) -1.53% | outcome (KB-3-1) | max response (NIH3T3) -6.76%

O=C1CC[C@@H](C(=O)N2CSC[C@H]2C(=O)O)N1 ([pGlu]-[Thz]-OH)
inactive: Potency (P93_24) | Potency (P94_40) | Potency (PAD) | Potency (PC15) | Potency (PC26) | Potency (PC49) | Potency (SC27B) | Potency (TAB109) | Potency (TAB113) | Potency (TAB165) | Potency (W2) | max response (CRL-7250) -1.65% | max response (HEK293) -11.6% | max response (HaCat [1]) 2.27% | max response (KB-3-1) -5.47% | outcome (KB-3-1) | outcome (NIH3T3)
